This note sets out measurements from PubChem BioAssay AID623868 (Vanderbilt High Throughput Screening Facility, 2012).

Molecules are shown by their SMILES. About 760 (36%) of roughly 2,100 compounds were called active.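 Rule for the calls: active = thallium-flux fluorescence traces judged by eye to show enhanced or reduced glutamate response, manual score 1 or -1, so both directions (some results past the limit were not filed as active); inactive = the rest, including fluorescent or raised-baseline compounds.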 The list is a sample of the results.

The assay can be described thus: non-GIRK thallium flux modulation in mGlu8 cells, confirmation, counter-screen for GIRK activator project, cell-based, HEK-293 rmGlu8, no GIRK (AID 623868).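 Note: extra codes mark interference with 3 for fluorescent and 4 for baseline rise.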 To be noted: thallium flux fluorescence, at 10 µM, actives lie on both sides, codes: 1 enhancer, -1 blocker, 0 none, thallium stimulus containing EC20 glutamate.
Take `COc1ccc(S(=O)(=O)N(CCc2ccccc2)CC(=O)O)cc1`: the manual score was 0 (inactive).

With `CC(/C=N/NC(=O)c1c(Br)cnn1C)=C\c1ccccc1`, the manual score was 0 (inactive).

Take `O=C(Nc1nc(=O)c2ccccc2s1)c1ccc(F)cc1`: the manual score was 1 (active).

Consider `O=c1c2cc(Br)ccc2nc(-c2cccc(C(F)(F)F)c2)n1O`, for which the manual score is 1 (active).

On to `O=C(CSc1nc2ccccc2c(=O)n1CC1CCCO1)N1CCN(c2ccccc2)CC1` (stereo not given), for which the manual score was 0 (inactive).

`COC(=O)c1sccc1NC(=O)CSc1ccccc1NS(=O)(=O)c1ccccc1Cl`: the manual score is 1 (active).

In the case of `COc1cc(C)nc(N(Cc2ccccc2)S(=O)(=O)c2ccccc2)n1`, the manual score is 0 (inactive).

As for `CC(C)(C)C1CCc2c(C(=O)N/N=C/c3cccs3)csc2C1` (stereo not given), the manual score was 0 (inactive).

For `COc1ccc(-c2cc(C(F)(F)F)c3c(n2)sc2c(O)cc(=O)[nH]c23)c(OC)c1`, the manual score is 0 (inactive).

On to `COc1ccccc1NC(=O)COc1ccc(Br)cc1CO`, for which the manual score was 0 (inactive).

For the compound `CNc1nc(Cl)nc(NC(C)(C)C)n1`, the manual score is 0 (inactive).

In the case of `CCOC(=O)c1ccc(N2C(=O)C(O)=C(C(C)=O)C2c2ccccc2)cc1` (stereo not given), the manual score is -0.5 (inactive).

For `CCCCSc1nc(N)c(NC(=O)c2ccco2)c(=O)[nH]1`, the manual score is 0 (inactive).

As for `COc1ccc(S(=O)(=O)N(CC(=O)N2CCN(c3ccccc3)CC2)c2ccccc2)cc1`, the manual score was 0 (inactive).

As to `CC(C)(C)c1ccc(-c2n[nH]c(=S)n2C2CCCC2)cc1`, the manual score was 1 (active).

For `CCOC(=O)C1=C(NC(=S)NC(=O)c2ccccc2)c2ccccc2CC1(C)C`, the manual score is 0 (inactive).

Take `CC(=O)c1c(N2CCCC2)[nH]c(-c2ccccc2)nc1=S`: the manual score was 1 (active).

Turning to `C=CCSc1nc2sc3c(c2c(=O)n1CC)CCc1ccccc1-3`, the manual score was 1 (active).

On to `O=C(NC(=S)NC1CCCCCC1)c1cncc(Br)c1`, for which the manual score is 1 (active).

Take `CC1=CC(=O)OC1Cc1ccncc1` (stereo not given): the manual score is 0 (inactive).

In the case of `CN(C)CCNC(=O)c1cc2c(s1)-c1ccccc1OC2`, the manual score was 0 (inactive).

For the compound `CC(C)n1cc(NC(=O)c2cc(-c3ccccc3)on2)cn1`, the manual score was 1 (active).

`CCCSc1nc(C)nc2c1c(=O)n(C)c(=O)n2C`: the manual score was 0 (inactive).

On to `CC1CCCC(n2c(=S)[nH]c3ccccc3c2=O)C1C` (stereo not given), for which the manual score is 3 (inactive).

Turning to `O=C(Nc1nc2ccccc2s1)c1cc(-c2ccccc2)nn1-c1ccccc1`, the manual score was 0 (inactive).

On to `CCCCOC(=O)Nc1ccc(C(=O)OCCC)cc1`, for which the manual score was 0 (inactive).

With `Cc1cccc(NC(=S)NNC(=O)c2csc(C(C)C)c2)c1`, the manual score is 1 (active).

`CCOc1ccc(C2=NNC(c3cccs3)=Nc3ccc(OC)cc32)cc1`: the manual score is 0 (inactive).

`CCOC(=O)N1CCN(c2ccc3nnnn3n2)CC1`: the manual score was 0 (inactive).

As for `COc1cccc(NC(=O)Cn2cc(C#N)c3ccccc32)c1`, the manual score was 0 (inactive).

As for `CCCn1c(=O)c2ccccc2n2c(SCCOc3ccccc3F)nnc12`, the manual score was -0.5 (inactive).

On to `O=C(NNC(=O)c1sccc1-n1cccc1)c1ccc(Cl)cc1`, for which the manual score is 1 (active).

Take `O=C(Nc1nc2ccc(Cl)cc2s1)c1ccc(Br)o1`: the manual score is 0.5 (inactive).

Consider `CCOC(=O)C1=C(C)NC(=O)NC1c1ccc(Br)o1` (stereo not given), for which the manual score is 0 (inactive).

Regarding `Cc1cc(C)n(-c2nnc(C)n2/N=C/c2ccccc2OCc2ccccc2Cl)n1`, the manual score is -1 (active).

Take `O=C(NC(=S)N(CCCCO)C1CCCCC1)c1sc2ccccc2c1Cl`: the manual score is 1 (active).

Regarding `CC(C)NC(=O)/C(=C/c1ccco1)c1ccccc1`, the manual score was 0 (inactive).

Take `C=CCOc1cccc(C2C(C(=O)c3ccc(C)o3)=C(O)C(=O)N2c2nccs2)c1` (stereo not given): the manual score is 3 (inactive).

On to `O=C(/C=C/c1ccccc1)NC(NC(=S)Nc1cccc(Cl)c1)C(Cl)(Cl)Cl` (stereo not given), for which the manual score is 0 (inactive).

Take `CCOn1c(=O)c(-c2cccs2)[n+]([O-])c2ccccc21`: the manual score is 3 (inactive).

As to `O=C(CSCCO)Nc1ccccc1`, the manual score was 0 (inactive).

On to `S=c1nc(C2CC2)[nH]c2ccccc12`, for which the manual score is 1 (active).

Consider `Cc1ccc(/C=N/NC(=S)N2CCOCC2)cc1`, for which the manual score was 1 (active).

With `CC(=O)c1cccc(NC(=S)NC(=O)c2cccc(Cl)c2)c1`, the manual score was 1 (active).

In the case of `CCCn1c(C)cc(/C=C(\C#N)C(=O)OCC(=O)Nc2cccc(OC)c2)c1C`, the manual score was 0 (inactive).

As to `O=c1c2cc(N3CCOCC3)ccc2[nH]c(=S)n1Cc1ccc(Cl)cc1`, the manual score was 0 (inactive).

As to `O=C(CN1CCOCC1)Nc1ccc(C2CCCCC2)cc1`, the manual score was 0 (inactive).

Take `Clc1ccc(Cc2ccc(SCc3ccccc3)nn2)c(Cl)c1`: the manual score was 0 (inactive).

As for `C=CCN(CC=C)C(=S)NC(=O)c1ccc(C)c(Br)c1`, the manual score was 1 (active).

In the case of `CN(C(=S)NC(=O)c1ccccc1Br)C1CCCCC1`, the manual score is 1 (active).

As for `C=C(C)C1CC=C(C)/C(=N/NC(=O)c2ccc(NC(=O)CCC)cc2)C1` (stereo not given), the manual score is 0 (inactive).

Consider `Cc1ccc(N2CC(C(=O)N/N=C/c3sccc3C)CC2=O)cc1` (stereo not given), for which the manual score is 0 (inactive).

With `CCN1CCCC1CNC(=O)CSCc1nc(-c2ccccc2C)oc1C` (stereo not given), the manual score was 0 (inactive).

Turning to `Cc1ccc(CNC(=O)Cc2csc(Nc3nc(=S)[nH]c4ccccc34)n2)cc1`, the manual score is 1 (active).

On to `CCCCNC(=S)NC(=O)c1ccccc1Br`, for which the manual score was 1 (active).

Take `COc1ccc(NC(=O)C(=O)NNC(=O)c2cccs2)cc1`: the manual score is 1 (active).

As for `COCCCNc1c2c3c(cccc3[nH]c1=O)C(=O)c1ccccc1-2`, the manual score was 3 (inactive).

On to `S=C1NC(c2ccccc2)=NCN1c1ccc(Cl)cc1`, for which the manual score is 1 (active).

Take `O=C(NC(=S)Nc1nc2c(s1)CCCC2)c1ccccc1`: the manual score is 0 (inactive).

In the case of `CCC1Oc2ccc(C)cc2N(CC(=O)N(Cc2ccc(C)o2)C2CCCC2)C1=O` (stereo not given), the manual score is 0 (inactive).

Take `O=C(CSc1nc(-c2ccccc2)cc(=O)[nH]1)N1CCc2ccccc21`: the manual score was 0 (inactive).

As to `O=C(CSc1c[nH]c2ccccc12)NCc1ccc2c(c1)OCO2`, the manual score was 0 (inactive).

For the compound `Cc1cccc(NC(=O)CN(c2ccc(C(C)C)cc2)S(=O)(=O)c2c(C)nn(C)c2C)n1`, the manual score was 0 (inactive).

With `CC1CCN(CC(O)COC2CCC(C(C)(C)C)CC2)CC1` (stereo not given), the manual score is 0 (inactive).

For `CCc1ccc(C2=NN(c3ccc(S(N)(=O)=O)cc3)C(c3ccc(F)cc3)C2)cc1` (stereo not given), the manual score was 0 (inactive).

In the case of `O=C(NC(=S)Nc1ccc2oc(-c3cccnc3)nc2c1)c1cccc(Cl)c1`, the manual score is 0 (inactive).

For the compound `Cc1sc2nc(CN3CCCC3)nc(N3CCN(S(=O)(=O)c4cccs4)CC3)c2c1C`, the manual score was 0 (inactive).

With `CCOc1ccc2nc(NC(=O)C(CC)Sc3nc(C)cc(=O)[nH]3)sc2c1` (stereo not given), the manual score is -1 (active).

As to `CCCn1cc(NC(=O)c2cc(-c3ccccc3)on2)cn1`, the manual score was 1 (active).

Turning to `CCCCCn1c(NCc2ccco2)nc2ccccc21`, the manual score was 0 (inactive).

`O=C(NN=C1c2ccccc2-c2ccccc21)c1ccccc1Br`: the manual score was 1 (active).

As to `COc1cccc(CNCCNC(=O)c2ccco2)c1OC`, the manual score is 0 (inactive).

For `CCCCn1c(-c2csc3c2CCC(C)C3)n[nH]c1=S` (stereo not given), the manual score was 1 (active).

`S=c1[nH]ccn1-c1cccc(Cl)c1`: the manual score is 0 (inactive).

As to `O=C(NCCCN1CCN(c2cccc(Cl)c2)CC1)c1cccc(N2CCCC2=O)c1`, the manual score is 0 (inactive).

As for `COc1cc(C(=S)N2CCCC2)cc(OC)c1OS(=O)(=O)c1ccc(NC(C)=O)cc1`, the manual score was -1 (active).

As to `CC(O)c1nc2ccccc2n1C1CCCCC1` (stereo not given), the manual score was 0 (inactive).

As for `CCCCN(CCCC)C(=S)NC(=O)C(C)(C)C`, the manual score was 1 (active).

For `Cc1cc(N2CCC(C)CC2)n2ncc(-c3ccccc3)c2n1`, the manual score was 0 (inactive).

`CCOC(=O)c1c(NS(=O)(=O)Cc2ccccc2)sc2c1CCCC2`: the manual score was 1 (active).

As to `Fc1ccccc1NC(=S)NN(Cc1ccccc1)c1ccccc1`, the manual score is 0 (inactive).

With `COc1ccccc1-n1cnnc1SCC(=O)c1cc(C)n(Cc2cccs2)c1C`, the manual score is 0 (inactive).

As to `CC(C)(C)CC(=O)Nc1ccc(C(N)=O)cc1`, the manual score was 0 (inactive).

Turning to `CCCCn1nnc(NC(=S)NC(=O)c2ccc(-c3cccc(Cl)c3Cl)o2)n1`, the manual score was 1 (active).

Consider `CCc1c(C)nc(SCC(=O)N2CCc3ccccc32)[nH]c1=O`, for which the manual score was 0 (inactive).

In the case of `CC1(C)CC(c2nc(-c3ccc(Br)cc3)cs2)CCS1` (stereo not given), the manual score was 0 (inactive).

For the compound `COc1ccc(C2=Nn3c(nnc3C3CCCCC3)SC2)cc1OC`, the manual score is -1 (active).

For the compound `Fc1ccc(-c2nnc3ccc(N4CCc5ccccc5C4)nn23)cc1`, the manual score is 0 (inactive).

`O=c1cc(Cn2ccnc2)c2cc3c(cc2o1)CCC3`: the manual score was 0 (inactive).

As to `CC/C(=N\NC(=S)Nc1ccc(OC)cc1)c1ccc(OC(F)F)cc1`, the manual score was 1 (active).

For the compound `CCCc1nnc2n1N=C(c1ccc(OC)c(OC)c1)CS2`, the manual score was -0.5 (inactive).

In the case of `Cc1ccc(/C=C/C(=O)c2ccccc(=O)c2O)cc1C`, the manual score was 1 (active).

Regarding `CC(C)(C)C(=O)/C=c1\[nH]c(=O)/c(=C\c2ccc(F)cc2)s1`, the manual score was 0.5 (inactive).

For the compound `O=C(COc1ccc(Cl)cc1Cl)Nc1noc2ccccc12`, the manual score was 0 (inactive).

In the case of `COc1cccc2[nH]c3c(N4CCCC(C)C4)ncnc3c12` (stereo not given), the manual score was 0 (inactive).

`Cc1ccc2c(c1)N(CC(=O)N(Cc1ccccn1)Cc1ccco1)C(=O)C(C(C)C)O2` (stereo not given): the manual score is 0 (inactive).

For `Cc1ccccc1NC(=S)NC(=O)c1cc(-c2ccccc2)nc2ccccc12`, the manual score was 1 (active).

On to `Clc1ccccc1-c1nnc2sc(-c3ccccn3)nn12`, for which the manual score is 0 (inactive).

For the compound `Cc1ccc(C(C(=O)NC2CCCC2)N2CCCC(C)C2)cc1` (stereo not given), the manual score is 0 (inactive).

In the case of `COc1ccc(OC)c(-c2c3cc(O)c(=O)cc-3oc3cc(O)c(O)cc23)c1`, the manual score was 0 (inactive).

`COc1cccc(-c2nnc(Nc3nc4c(F)cccc4s3)o2)c1`: the manual score is 1 (active).

For the compound `CCOC(=O)c1c(-c2ccc(C)o2)csc1NC(=S)NC(=O)N(C)C`, the manual score is 1 (active).

As for `COc1ccccc1C1=Nn2c(nnc2C2CCCCC2)SC1`, the manual score was 0 (inactive).

Turning to `O=C(c1ccc2c(=O)n(C3CCCC3)c(=S)[nH]c2c1)N1CCc2ccccc21`, the manual score is 0 (inactive).

In the case of `S=C(NCc1cccs1)Nc1cccc(Cl)c1`, the manual score was 0 (inactive).
